Assay outcomes (PubChem)
Shown are actives, neighbours in structure and some others; about 2.1% of the full set was active somewhere.
EWS-Fli block: blocks EWS/Fli oncoprotein-driven transcription | AID 651661 | A673 NR0B1-luciferase reporter, viability-normalised | inhibition, % at 12.6 µM | 350,000 compounds, 0.67% hits;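 active = mean inhibition of at least 50% after viability correction, with every replicate also passing that limit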;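 also: firefly luciferase signal divided by Alamar Blue viability fluorescence both relative to DMSO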
CF NFkB block: blocks PAF-induced NF-kB reporter in cystic fibrosis cells; 360,000 compounds, 0.86% hits; inhibition, % at 5 µM; KKLEB NF-kB-GFP reporter, GFP fluorescence overnight; AID 588850;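 active = at least 50% inhibition at 5 µM, scaled per plate between neutral and stimulator controls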;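 also: PAF is a Pseudomonas aeruginosa culture filtrate used as stimulus; plate controls were PAF-stimulated DMSO wells for no effect and unstimulated DMSO wells for full effect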
HIF-2a inh: inhibitors of HIF-2a; 360,000 compounds, 0.72% hits; 786-0 RCC cells HIF-2a reporter, luciferase luminescence, overnight; inhibition, % at 18.8 µM;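 active = inhibition of the luminescence signal of 40% or more relative to plate controls, in a single-dose primary screen at 18.75 µM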
PAX8 reporter: lowers PAX8-driven luciferase in RMG-I cells | RMG-I TPO-luciferase reporter, SteadyGlo, 24 h | inhibition, % at 12.6 µM | 360,000 compounds, 1.2% hits;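 active = mean replicate inhibition at least 60% with every replicate also reaching 60%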;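 also: luciferase light reporting Pax8 driven TPO promoter activity; plate controls were median of neutral control wells for no effect and mitoxantrone controls for full effect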
KKLEB tox: CF airway cell cytotoxicity counter-screen; KKLEB CF airway cells viability, ATPlite luminescence, overnight; hits give low values; cells stimulated with P. aeruginosa culture filtrate; activity change (cytotoxicity), % at 5 µM; 360,000 compounds, 0.36% hits;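 active = corrected activity change at or below -50% at 5 µM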
CF NFkB conf: CF NF-kB inhibition confirmation, single concentration; AID 602472; shares compounds with CF NFkB block; KKLEB CF airway cells, PAF-induced NF-kB-GFP fluorescence, overnight; inhibition, % at 5 µM; 1,300 compounds, 64% hits; in the data active = inhibition above about 40%;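 also: stimulus PAF is a Pseudomonas aeruginosa filtrate and not platelet activating factor; plate controls were DMSO wells with stimulus for no effect and unstimulated DMSO wells for full effect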
The depositor's hits bear a star; . = no result given.

SMILES	EWS-Fli block	CF NFkB block	HIF-2a inh	PAX8 reporter	KKLEB tox	CF NFkB conf
COc1ccc(-c2cn[nH]c2-c2ccc(OC)cc2O)cc1	-18.5	72.4*	9.1	-22.3	-5.0	79.8*
O=C(O)/C=C/c1ccc2c(-c3ccccc3)onc2c1	-8.0	59.0*	3.8	-12.0	-15.6	73.9*
C=C1C[C@@]23CCC4[C@@](C)(CCC[C@@]4(C)C(=O)OC)C2CC[C@]1(OC(C)=O)C3 (stereo not given in full)	2.1	50.7*	-88.2	-12.4	-27.6	0.8
O=S(=O)(c1ccccc1)c1ncc(C(F)(F)F)cc1O	13.2	14.9	14.3	4.3	8.2	.
COc1ccc(C2CNC(=O)C2)cc1OC1CCCC1 (stereo not given)	0.5	52.3*	3.8	-30.4	-14.2	54.6*
CCCC#Cc1ccc2c(c1)O[C@H](CN(C)C(=O)C1CCC1)[C@@H](C)CN([C@@H](C)CO)S2(=O)=O	14.8	.	.	.	.	.
C=C1CC[C@@H]2[C@](C)(CO)[C@H](O)CC[C@@]2(C)[C@@H]1C/C=C1/C(=O)OCC1O (stereo not given in full)	5.8	53.9*	22.2	19.2	-19.4	14.7
C=C/C(C)=C/CC1C(=C)CCC2C(C)(C(=O)O)CCCC12C (stereo not given)	-5.5	-6.2	9.7	.	3.3	.
C[C@@H]1CN([C@@H](C)CO)C(=O)Cc2cc(NS(=O)(=O)c3cn(C)cn3)ccc2O[C@H]1CN(C)S(=O)(=O)c1ccc(Cl)cc1	-3.7	.	.	8.4	.	.
CS(=O)(=O)c1ccc(C(=O)OCc2nnc(-c3ccccc3)o2)cc1[N+](=O)[O-]	34.8	76.3*	21.2	33.7	-27.5	35.8
C[C@H]1CN([C@@H](C)CO)S(=O)(=O)c2ccc(C3=CCCC3)cc2O[C@H]1CN(C)C(=O)c1ccccc1	7.2	.	.	.	.	.
CCCN(C)C[C@H]1OCCCC[C@H](C)Oc2ccc(NC(=O)Nc3ccc(C(F)(F)F)cc3)cc2C(=O)N([C@@H](C)CO)C[C@H]1C	1.2	.	.	53.6	.	.
Cc1cc(C2(c3ccc(O)c(C)c3)OC(=O)c3ccccc32)ccc1O	17.6	13.4	36.4	32.5	4.4	.
Fc1ccccc1-c1csc(=Nc2cccnc2)n1CCCn1ccnc1	31.9	65.9*	-33.1	-31.0	-13.3	70.8*
CCN(CC)c1ccc(N2C(=O)/C(=C\c3cccnc3)SC2=S)cc1	.	4.5	10.8	8.6	4.1	.
Nc1ccc2nc(-c3ccccc3)c(-c3ccccc3)nc2c1	13.6	66.7*	13.7	7.7	-16.4	5.1
C[C@H](CO)N1C[C@H](C)[C@H](CN(C)C(=O)Nc2ccc(C(F)(F)F)cc2)Oc2ccc(NC(=O)Nc3ccccc3)cc2CC1=O	-5.4	.	.	0.3	.	.
CC(=O)N1CCN(c2ccc(NC(=O)c3ccco3)cc2Cl)CC1	.	-17.2	-120.4	-36.9	7.9	.
O=C1CN(S(=O)(=O)Cc2ccccc2)C[C@H]2[C@@H](c3ccc(C#CC4CC4)cc3)[C@H](CO)N12	4.0	.	.	2.6	.	.
CC(C)c1ccccc1NC(=O)COc1ccc(C(=O)NCCc2ccccc2)cc1	.	4.4	5.0	1.2	-8.7	.
CCN(CC)c1ccc(CNc2nc3ccccc3n2CCN2CCCCC2)cc1	28.9	55.0*	1.1	15.7	-44.7	36.8
CC1(C)CC(=O)C(C2C3=C(CC(C)(C)CC3=O)Oc3c(Br)cc(Br)cc32)=C(O)C1 (stereo not given)	15.0	56.1*	-4.0	28.1	-6.4	56.8*
c1ccc2c(-c3ccc4nncn4c3)cncc2c1	-13.8	72.8*	4.5	-20.9	3.2	89.5*
C[C@@H](O)C#Cc1cnc2c(c1)C(=O)N([C@@H](C)CO)C[C@H](C)[C@@H](CN(C)C(=O)c1ccncc1)O2	-15.5	.	.	.	.	.
CCC(=O)OC1(C(C)=O)CCC2C3CCC4=CC(=O)CCC4(C)C3CCC21C (stereo not given)	8.5	50.7*	13.5	17.0	-5.1	-89.4
SMILES	EWS-Fli block	CF NFkB block	HIF-2a inh	PAX8 reporter	KKLEB tox	CF NFkB conf
COc1cccc(-c2cc(C(=O)Nc3ccncc3)c3ccccc3n2)c1	.	-35.4	-2.0	5.8	7.2	.
CCCCCCCCCCCCCCCC(O)C(N)CO (stereo not given)	1.1	61.0*	4.9	-26.5	-0.4	15.3
C/C(=N/NC(=O)c1cccs1)c1ccc(NC(=O)COc2ccc(Cl)cc2)cc1	.	59.0*	-0.3	.	-41.1	77.8*
CC(=O)OCC(=O)C1(O)CCC2C3CC(C)C4=CC(=O)C=CC4(C)C3=CCC21C (stereo not given)	1.1	44.9	21.2	9.5	5.3	.
COc1cc(NC(=O)c2cc3ccccc3cc2OC)ccc1NC(=O)c1cccs1	-5.1	59.0*	-18.8	52.7	16.7	102.2*
COCC(=O)N1C[C@@H](C)[C@@H](OC)CN(C)C(=O)c2ccc(NC(=O)c3ccc(F)cc3)cc2OC[C@@H]1C	13.7	.	.	-3.1	.	.
COc1ccc(-c2cn[nH]c2C)cc1	-4.0	53.2*	7.5	-7.0	-17.8	10.7
O=C1O[C@H](c2ccccc2)[C@H](c2ccccc2)N2[C@H]1[C@@H](C(=O)N1CCCCCCC1)[C@]1(C(=O)Nc3ccc(C#CC4(O)CCCCCC4)cc31)[C@H]2c1ccc(OCCO)cc1	0.7	.	.	-0.7	.	.
COc1ccc(-c2ccccc2[C@H]2[C@@H]3C=CC[C@@H](C)[C@@H]3C(=O)N2Cc2ccccc2)cc1	21.8	60.4*	6.2	7.2	-26.2	50.2*
CCCC(=O)N1CC2(CN[C@H](CO)c3c2c2ccc(OC)cc2n3C)C1	0.6	.	.	.	.	.
CCC[C@@H](CN[C@@H](CNC)C(C)C)NCCCCc1ccccc1	11.8	8.9	-7.3	14.1	-7.1	.
Cc1ccc(NC(=S)N(CCCN2CCCC2)Cc2cccn2Cc2ccc(Cl)cc2)cc1C	26.7	50.6*	-26.7	0.4	-42.9	27.7
O=C(C=Cc1ccccc1O)c1ccccc1O	-0.8	71.3*	-4.8	.	-44.9	12.8
O=C(Nc1ccccc1N1CCOCC1)c1cc(-c2ccco2)nc2ccccc12	.	75.3*	-6.8	.	-12.8	86.5*
c1ccc(CNc2ncnc3scc(-c4cccs4)c23)nc1	-3.7	52.2*	29.9	40.5	-5.9	34.8
Cc1ccnc(NC(=O)Cc2ccc(-c3ccccc3)cc2)c1	.	61.9*	-431.0	-8.6	-17.0	57.7*
COc1ccc2c3c([nH]c2c1)[C@@H](CO)N(Cc1ccccc1)CC31CCN(C)CC1	-7.5	.	.	.	.	.
O=C(C[C@H]1C[C@@H]2c3cc(NS(=O)(=O)c4ccc(F)cc4)ccc3O[C@@H]2[C@H](CO)O1)NCC1CC1	-0.3	.	.	6.3	.	.
CCC1CCc2c(sc(NC(=O)c3ccco3)c2C(N)=O)C1 (stereo not given)	.	-15.3	-334.5	-146.9	-8.9	.
COc1ccc(-c2oc3ccc(-c4ccc5c(c4)OCO5)cc3c2C#CC2(O)CCCCC2)cc1	37.0	60.6*	-4.0	12.0	-37.1	52.9*
C[C@@H]1CN([C@H](C)CO)C(=O)Cc2cc(NS(=O)(=O)c3ccccc3)ccc2O[C@H]1CN(C)S(=O)(=O)c1ccccc1	-9.7	.	.	-12.0	.	.
